For orientation: AC50 means the concentration at which the activity in the assay is half-maximal.

Structures are written as SMILES. Some compounds were tested as several samples or in several runs, with calls that do not always agree. Calls of active or inactive are those of the source. The calls were made as follows: active = hit-call score of the fitted dose curve at least 0.9, where 1 is the maximum; inactive = score below 0.9.

Read-out in assay [1]: TIMP metallopeptidase inhibitor 2 (TIMP2), TIMP2 (gene 7077)
The assay can be described thus: BSK_KF3CT_TIMP2: BioMAP Diversity Plus: KF3CT Assay for TIMP metallopeptidase inhibitor 2 (TIMP2) Biomarker Activity (AID 2283071). To be noted: primary human keratinocytes with fibroblasts; actives raise or lower the signal. A digest of the protocol:
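Cells: human keratinocytes co-cultured with foreskin fibroblasts. Treat with chemical, 24 h. Measure TIMP-2 by ELISA; fit curves bidirectionally vs DMSO baseline.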

Read-out in assay [2]: Transforming growth factor beta 1 (TGFb1), TGFB1 (gene 7040)
The assay can be described thus: BSK_KF3CT_TGFb1: BioMAP Diversity Plus: KF3CT Assay for Transforming growth factor beta 1 (TGFb1) Biomarker Activity (AID 2283072). Conditions: primary human keratinocytes with fibroblasts; actives raise or lower the signal. A digest of the protocol: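 Primary human skin cells (keratinocytes, foreskin fibroblasts) were co-cultured, exposed to test chemical and sampled at 24 h. TGF-b1 levels were measured by ELISA and fitted bidirectionally relative to DMSO.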

Read-out in assay [3]: C-C motif chemokine 2 (Homo sapiens) (UniProt P13500)
Put plainly: BSK_KF3CT_MCP1: BioMAP Diversity Plus: KF3CT Assay for Monocyte Chemoattractant Protein 1 (MCP1/CCL2) Biomarker Activity (AID 2283073). To be noted: primary human keratinocytes with fibroblasts; actives raise or lower the signal. Summed up:
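KF3CT skin co-culture (keratinocytes/foreskin fibroblasts), 24 h post-dose; MCP-1 by ELISA; gain/loss of signal fit bidirectionally vs DMSO baseline.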

Read-out in assay [4]: Matrix Metallopeptidase 9 (MMP9), MMP9 (gene 4318)
The assay can be described thus: BSK_KF3CT_MMP9: BioMAP Diversity Plus: KF3CT Assay for Matrix Metallopeptidase 9 (MMP9) Biomarker Activity (AID 2283074).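 As to AC50: MMP9 protein level quantified by ELISA in the co-culture.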 To be noted: primary human keratinocytes with fibroblasts; actives raise or lower the signal. A digest of the protocol:
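Human keratinocyte/foreskin fibroblast co-culture; compound added; 24 h; MMP-9 by ELISA; bidirectional fit vs DMSO baseline.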

Read-out in assay [5]: CD40, CD40 (gene 958)
The assay can be described thus: BSK_LPS_CD40: BioMAP Diversity Plus: LPS Assay for CD40 Biomarker Activity (AID 2283076). Conditions: primary human HUVEC with PBMC; actives raise or lower the signal. Summed up:
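ELISA readout of CD40 in HUVEC/PBMC co-culture (BSK_LPS system), 24 h post-dosing; bidirectional curve fit, DMSO baseline; parallel SRB total-protein staining for cytotoxicity.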

Read-out in assay [6]: E-selectin (Homo sapiens) (UniProt P16581)
The assay can be described thus: BSK_LPS_Eselectin: BioMAP Diversity Plus: LPS Assay for Eselectin Biomarker Activity (AID 2283077). Conditions: primary human HUVEC with PBMC; actives raise or lower the signal. A digest of the protocol: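 ELISA readout of E-selectin, 24 h post-dose, HUVEC + PBMC co-culture (LPS system). Gain or loss of signal vs DMSO baseline, bidirectional fit.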

Read-out in assay [7]: Interleukin-8 (IL8), CXCL8 (gene 3576)
Put plainly: BSK_LPS_IL8: BioMAP Diversity Plus: LPS Assay for Interleukin-8 (IL8) Biomarker Activity (AID 2283078). To be noted: primary human HUVEC with PBMC; actives raise or lower the signal. A digest of the protocol: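 HUVEC + PBMC co-culture, LPS-activated; test chemicals dosed, IL-8 read by ELISA at 24 h. Bidirectional curve fit vs DMSO baseline (gain or loss of signal).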

Assay [8] can be described thus: BSK_LPS_SRB: Viability Assessment in the BioMAP Diversity Plus: LPS Assay (AID 2283079).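 Also: total protein by sulforhodamine B absorbance as a cytotoxicity measure; measured one day after compound addition; fitted in both directions against DMSO so loss or gain of signal counts.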 To be noted: primary human HUVEC with PBMC. A digest of the protocol:
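HUVEC + PBMC co-culture, LPS-stimulated; compound 24 h. 10% TCA fix, 0.1% SRB stain, A560. Bidirectional fit vs DMSO.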

Read-out in assay [9]: Interleukin-1 alpha (IL1a), IL1A (gene 3552)
Put plainly: BSK_LPS_IL1a: BioMAP Diversity Plus: LPS Assay for Interleukin-1 alpha (IL1a) Biomarker Activity (AID 2283080). Conditions: primary human HUVEC with PBMC; actives raise or lower the signal. Summed up:
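HUVEC/PBMC co-culture, LPS system; 24 h after dosing; IL-1a by ELISA; gain or loss of signal fitted bidirectionally vs DMSO baseline.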

Read-out in assay [10]: urokinase plasminogen activator (uPA), PLAU (gene 5328)
Put plainly: BSK_KF3CT_uPA: BioMAP Diversity Plus: KF3CT Assay for urokinase plasminogen activator (uPA) Biomarker Activity (AID 2283075). Conditions: primary human keratinocytes with fibroblasts; actives raise or lower the signal. A digest of the protocol: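 ELISA readout of uPA, analyzed for signal gain or loss relative to DMSO, from a human primary keratinocyte–foreskin fibroblast co-culture measured 24 h after chemical treatment.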

E-selectin (Homo sapiens), sequence (P16581 whole entry, looked up): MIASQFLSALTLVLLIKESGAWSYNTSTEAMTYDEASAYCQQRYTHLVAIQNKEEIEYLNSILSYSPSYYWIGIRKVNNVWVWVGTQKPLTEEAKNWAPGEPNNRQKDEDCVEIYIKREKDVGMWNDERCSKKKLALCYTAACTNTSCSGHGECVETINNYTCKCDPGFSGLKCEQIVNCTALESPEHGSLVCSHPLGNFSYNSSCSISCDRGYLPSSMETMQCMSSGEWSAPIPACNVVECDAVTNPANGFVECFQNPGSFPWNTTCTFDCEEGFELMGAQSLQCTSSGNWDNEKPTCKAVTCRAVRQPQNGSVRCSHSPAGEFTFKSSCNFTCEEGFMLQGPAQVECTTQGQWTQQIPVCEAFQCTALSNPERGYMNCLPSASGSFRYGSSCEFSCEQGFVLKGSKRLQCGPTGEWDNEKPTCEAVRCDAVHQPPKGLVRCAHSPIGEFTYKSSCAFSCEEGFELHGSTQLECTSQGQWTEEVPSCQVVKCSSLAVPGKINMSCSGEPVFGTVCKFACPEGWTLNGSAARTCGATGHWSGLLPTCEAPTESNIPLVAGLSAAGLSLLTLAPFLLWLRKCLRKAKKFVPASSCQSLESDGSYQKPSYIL

As for `C=C[Si](OCC)(OCC)OCC`, the result in assay [1], in [2], in [3], in assay [4], in assay [5] and in assay [6] was inactive. Also, the outcome in [7], in assay [8] and in assay [9] was inactive.

As for `CC[Si](OC(C)=O)(OC(C)=O)OC(C)=O`, the outcome in assay [1], in [3], in assay [4], in assay [10], in assay [5] and in assay [6] was inactive. For the same compound, the outcome in assay [7], in assay [8] and in assay [9] was inactive. Also, the AC50 in assay [5] is 0.626 µM (active).

In the case of `CC1COc2ccccc2N1C(=O)C(Cl)Cl` (stereo not drawn), the outcome in assay [1], in assay [2], in assay [3] and in assay [7] was inactive. For the same compound, the AC50 in assay [4] was 13.7 µM (active); in assay [5], 10.9 µM (active); in assay [6], 20 µM (active); in assay [8], 7.42 µM (active); in assay [9], 13.2 µM (active).

On to `CCCCC/C=C/C=C/C=O`, for which the AC50 is 24.3 µM (active) in assay [1]; 9.27 µM (active) in assay [2]; 32.5 µM (active) in assay [3]; 26.8 µM (active) in assay [4]; 20 µM (active) in assay [5]; 34.1 µM (active) in [6]. Also, the values for the AC50 in assay [7], in assay [8] and in assay [9] were 32.6 µM (active), 29.7 µM (active) and 29.2 µM (active), respectively.

Regarding `CC(=O)OCCC(C)CC(C)(C)C` (stereo not drawn), the outcome in assay [1], in assay [3], in [4], in [5], in [6] and in assay [7] was inactive. The result in assay [8] and in assay [9] was inactive.

On to `C[C@H]1C[C@@H]2[C@H]([C@@H](O)C[C@@]3(C)[C@H]2CC[C@]3(O)C(=O)CO)[C@@]2(C)C=CC(=O)C=C12`, for which the result in assay [1], in assay [3], in assay [4], in assay [5], in assay [6] and in [7] was inactive. Moreover, the result in assay [8] and in assay [9] was inactive.

In the case of `NCCNCCN`, the result in assay [1], in assay [3], in assay [4], in assay [5], in assay [6] and in [7] was inactive. For the same compound, the result in [8] and in assay [9] was inactive.

Turning to `CCCCCCCCC=O`, the outcome in [1], in assay [2], in [3], in assay [4], in [5] and in [6] was inactive. The result in assay [7], in assay [8] and in [9] was inactive.

`Cc1ccc(O)c(C(C)(C)C)c1`: the AC50 is 24.9 µM (active) in [1]; 20 µM (active) in assay [2]; 36.6 µM (active) in assay [3]; 30.9 µM (active) in [4]; 30.4 µM (active) in assay [5]; 30.4 µM (active) in assay [6]. Also, the concentration at half-maximal activity (AC50) is 29.6 µM (active) in [7], 31 µM (active) in assay [8] and 36.2 µM (active) in assay [9].

Consider `O=C(O)c1cn(-c2ccc(F)cc2)c2cc(N3CCNCC3)c(F)cc2c1=O`, for which the outcome in [1], in assay [2], in assay [3], in assay [4], in [5] and in assay [6] was inactive. Also, the outcome in assay [7], in [8] and in assay [9] was inactive.

`O=C1OC2(c3cc(Br)c(O)c(Br)c3Oc3c2cc(Br)c(O)c3Br)c2c(Cl)c(Cl)c(Cl)c(Cl)c21`: the AC50 was 1.6 µM (active) in assay [1]; 0.979 µM (active) in [2]; 3.53 µM (active) in assay [4]; 4.27 µM (active) in assay [5]; 5.71 µM (active) in assay [6]; 13.2 µM (active) in [7]. In addition, the AC50 was 3.6 µM (active) in [8] and 3.73 µM (active) in [9].

For the compound `C=C(C)C(=O)O[C@H]1C[C@@H]2CC[C@@]1(C)C2(C)C`, the AC50 was 10.2 µM (active) in assay [1]; 12.8 µM (active) in [3]; 20 µM (active) in assay [4]; 27.8 µM (active) in assay [5]; 29.6 µM (active) in assay [6]; 31.2 µM (active) in [7]. The AC50 in assay [8] is 30.4 µM (active); in [9], 25.8 µM (active). Besides, in [2], the outcome was inactive.

`COC(=O)c1ccc(C)cc1`: the result in assay [1], in assay [2], in [3], in assay [4], in assay [5] and in assay [6] was inactive. Also, the outcome in assay [7], in assay [8] and in [9] was inactive.

Regarding `CC(=O)[C@H]1CC[C@H]2[C@@H]3CC=C4C[C@@H](O)CC[C@]4(C)[C@H]3CC[C@]12C`, the result in assay [1], in [3], in [4], in assay [5], in assay [6] and in [7] was inactive. In addition, the outcome in assay [8] and in assay [9] was inactive.

Regarding `Nc1cc([N+](=O)[O-])ccc1O`, the outcome in [1], in assay [3], in [4], in assay [5], in assay [6] and in assay [7] was inactive. For the same compound, the outcome in [8] and in [9] was inactive.

`OC1OC[C@@H](O)[C@H](O)[C@H]1O` (stereo partly drawn): the outcome in [1], in assay [3], in [4], in [5], in assay [6] and in assay [7] was inactive. In addition, the result in assay [8] and in assay [9] was inactive.

In the case of `C=CCOC(=O)CCC1CCCCC1`, the result in [1], in [3], in [4], in assay [5], in assay [6] and in assay [7] was inactive. Besides, the outcome in [8] and in assay [9] was inactive.

Take `CC(C)c1ccc(C(C)C)cc1`: the AC50 in [1] is 31.8 µM (active); in assay [6], 32.1 µM (active). Also, the result in assay [2], in assay [3], in assay [4], in assay [5], in [7] and in assay [8] was inactive. Moreover, in [9], the outcome was inactive.

Consider `Cc1cc(C2(c3cc(C)c(O)cc3C)OS(=O)(=O)c3ccccc32)c(C)cc1O`, for which the outcome in assay [1], in assay [3], in assay [4], in assay [10], in assay [5] and in assay [6] was inactive. The result in assay [7], in [8] and in assay [9] was inactive.

As for `O=C(O)c1cn(C2CC2)c2cc(N3CCNCC3)c(F)cc2c1=O`, the outcome in assay [1], in assay [2], in assay [3], in [4], in assay [5] and in [6] was inactive. Moreover, the result in assay [7], in assay [8] and in [9] was inactive.

As for `COc1cc(C=O)ccc1OC(=O)C(C)C`, the result in assay [1], in assay [3], in assay [4], in assay [5], in [6] and in assay [7] was inactive. Moreover, the result in [8] and in assay [9] was inactive.

On to `O=[N+]([O-])c1cc(C(F)(F)F)ccc1Cl`, for which the result in [1], in assay [2], in assay [3], in [4], in assay [5] and in [6] was inactive. Also, the outcome in assay [7], in assay [8] and in assay [9] was inactive.

Regarding `OC[C@H]1O[C@H](O[C@]2(CCl)O[C@H](CCl)[C@@H](O)[C@@H]2O)[C@H](O)[C@@H](O)[C@H]1Cl`, the result in assay [1], in assay [3], in [4], in [5], in assay [6] and in assay [7] was inactive. Also, the result in [8] and in assay [9] was inactive.

With `c1ccc2sc(SN(C3CCCCC3)C3CCCCC3)nc2c1`, the outcome in [1], in assay [2], in assay [3], in [5], in assay [6] and in assay [7] was inactive. Besides, the result in assay [8] and in assay [9] was inactive. In assay [4], the AC50 is 0.888 µM (active).

Consider `CCC(=O)OCc1ccccc1`, for which the outcome in assay [1], in [3], in [4], in assay [5], in assay [6] and in assay [7] was inactive. Also, the outcome in assay [8] and in assay [9] was inactive.

Regarding `CCCCCCCCCC=O`, the result in [1], in assay [2], in assay [3], in assay [4], in assay [5] and in assay [6] was inactive. Moreover, the result in assay [7], in [8] and in assay [9] was inactive.

Turning to `BrC1CCC(Br)C(Br)CCC(Br)C(Br)CCC1Br` (stereo not drawn), the AC50 in [1] was 1.53 µM (active); in assay [4] it was 4.72 µM (active); in assay [5], 4.57 µM (active); in [8], 4.63 µM (active); in assay [9], 4.58 µM (active). Moreover, the result in assay [2], in [3], in assay [6] and in [7] was inactive.

The values are drawn from PubChem BioAssay (EPA / NIEHS).
